Measured values published in PubChem BioAssay AID1159580 (chemical genetic matrix, 2015).
“And” between values parts separate entries of the source, which are not always exact repeats. Equal entries are not always repeated. Hit rate of the full screen: of about 5,500 compounds, about 2,000 (36%) were called active. Roughly 18% stayed inconclusive and do not appear here. Rule as the data show it: active = normalized growth mostly below about 0.91 (no sharp cut-off); inconclusive = no clear call, values can overlap the other calls; inactive = mostly above about 0.92. Some of the results follow.

Test: chemical genetic growth profiling, strain panel (AID 1159580);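 also: tested at 20 µM; growth read once vehicle control cultures reached saturation at 30 °C; 1 = growth at the plate median or of vehicle wells; lower values mean less growth of the strain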
Conditions: growth OD
[1] = S. cerevisiae deletion strains, locus YBR021W, strain FUR4, active compounds read low
[2] = S. cerevisiae deletion strains, locus YBR229C, strain ROT2, active compounds read low
[3] = S. cerevisiae deletion strains, locus YCL029C, strain bik1, active compounds read low
[4] = S. cerevisiae deletion strains, locus YDL035C, strain GPR1, active compounds read low
[5] = S. cerevisiae deletion strains, locus YDL074C, strain BRE1, active compounds read low
[6] = S. cerevisiae deletion strains, locus YDL101C, strain DUN1, active compounds read low
[7] = S. cerevisiae deletion strains, locus YDL134C, strain PPH21, active compounds read low
[8] = S. cerevisiae deletion strains, locus YDL185W, strain tfp1, active compounds read low
[9] = S. cerevisiae deletion strains, locus YDL192W, strain arf1, active compounds read low
[10] = S. cerevisiae deletion strains, locus YDR101C, strain arx1, active compounds read low
[11] = S. cerevisiae deletion strains, locus YDR162C, strain NBP2, active compounds read low
[12] = S. cerevisiae deletion strains, locus YDR318W, strain mcm21, active compounds read low
[13] = S. cerevisiae deletion strains, locus YDR388W, active compounds read low
[14] = S. cerevisiae deletion strains, locus YDR502C, strain sam2, active compounds read low
[15] = S. cerevisiae deletion strains, locus YEL061C, strain CIN8, active compounds read low
[16] = S. cerevisiae deletion strains, locus YER110C, active compounds read low
[17] = S. cerevisiae deletion strains, locus YER155C, strain BEM2, active compounds read low
[18] = S. cerevisiae deletion strains, locus YER167W, strain BCK2, active compounds read low
[19] = S. cerevisiae deletion strains, locus YGL078C, strain dbp3, active compounds read low
[20] = S. cerevisiae deletion strains, locus YGL086W, strain mad1, active compounds read low
[21] = S. cerevisiae deletion strains, locus YGL248W, strain PDE1, active compounds read low
[22] = S. cerevisiae deletion strains, locus YGR078C, strain PAC10, active compounds read low
[23] = S. cerevisiae deletion strains, locus YGR135W, strain pre9, active compounds read low
[24] = S. cerevisiae deletion strains, locus YGR252W, strain gcn5, active compounds read low
[25] = S. cerevisiae deletion strains, locus YHR030C, strain SLT2, active compounds read low
[26] = S. cerevisiae deletion strains, locus YHR079C, strain IRE1 (second series), active compounds read low
[27] = S. cerevisiae deletion strains, locus YHR094C, strain hxt1, active compounds read low
[28] = S. cerevisiae deletion strains, locus YHR129C, strain ARP1, active compounds read low
[29] = S. cerevisiae deletion strains, locus YHR200W, strain rpn10, active compounds read low
[30] = S. cerevisiae deletion strains, locus YIL066C, strain RNR3, active compounds read low
[31] = S. cerevisiae deletion strains, locus YIL073C, strain SPO22, active compounds read low
[32] = S. cerevisiae deletion strains, locus YIL125W, strain kgd1, active compounds read low
[33] = S. cerevisiae deletion strains, locus YIR030C, strain dcg1, active compounds read low
[34] = S. cerevisiae deletion strains, locus YJL095W, strain BCK1, active compounds read low
[35] = S. cerevisiae deletion strains, locus YJL134W, strain LCB3, active compounds read low
[36] = S. cerevisiae deletion strains, locus YJL168C, strain set2, active compounds read low
[37] = S. cerevisiae deletion strains, locus YJL187C, strain SWE1 (second series), active compounds read low
[38] = S. cerevisiae deletion strains, locus YJR043C, strain POL32, active compounds read low
[39] = S. cerevisiae deletion strains, locus YJR075W, strain HOC1, active compounds read low
[40] = S. cerevisiae deletion strains, locus YKL009W, strain mrt4, active compounds read low
[41] = S. cerevisiae deletion strains, locus YKL068W, active compounds read low
[42] = S. cerevisiae deletion strains, locus YKL085W, strain MDH1 (second series), active compounds read low
[43] = S. cerevisiae deletion strains, locus YKL085W, strain MDH1, active compounds read low
[44] = S. cerevisiae deletion strains, locus YKL190W, strain CNB1, active compounds read low
[45] = S. cerevisiae deletion strains, locus YKR001C, strain vps1, active compounds read low
[46] = S. cerevisiae deletion strains, locus YLR039C, strain RIC1, active compounds read low
[47] = S. cerevisiae deletion strains, locus YLR058C, strain SHM2, active compounds read low
[48] = S. cerevisiae deletion strains, locus YLR102C, strain apc9, active compounds read low
[49] = S. cerevisiae deletion strains, locus YLR262C, strain YPT6, active compounds read low
[50] = S. cerevisiae deletion strains, locus YLR268W, strain sec22, active compounds read low
[51] = S. cerevisiae deletion strains, locus YLR330W, strain CHS5, active compounds read low
[52] = S. cerevisiae deletion strains, locus YLR342W, strain FKS1 (second series), active compounds read low
[53] = S. cerevisiae deletion strains, locus YLR371W, strain rom2, active compounds read low
[54] = S. cerevisiae deletion strains, locus YLR418C, strain cdc73, active compounds read low
[55] = S. cerevisiae deletion strains, locus YML016C, strain PPZ1, active compounds read low
[56] = S. cerevisiae deletion strains, locus YML032C, strain rad52, active compounds read low
[57] = S. cerevisiae deletion strains, locus YML124C, strain tub3, active compounds read low
[58] = S. cerevisiae deletion strains, locus YMR078C, strain ctf18, active compounds read low
[59] = S. cerevisiae deletion strains, locus YMR223W, strain ubp8, active compounds read low
[60] = S. cerevisiae deletion strains, locus YMR263W, strain SAP30, active compounds read low
[61] = S. cerevisiae deletion strains, locus YMR307W, strain GAS1, active compounds read low
[62] = S. cerevisiae deletion strains, locus YNL067W, strain RPL9B, active compounds read low
[63] = S. cerevisiae deletion strains, locus YNL153C, strain GIM3, active compounds read low
[64] = S. cerevisiae deletion strains, locus YNL233W, strain BNI4, active compounds read low
[65] = S. cerevisiae deletion strains, locus YNL250W, strain rad50, active compounds read low
[66] = S. cerevisiae deletion strains, locus YNL271C, strain bni1, active compounds read low
[67] = S. cerevisiae deletion strains, locus YNL298W, strain CLA4, active compounds read low
[68] = S. cerevisiae deletion strains, locus YNL307C, strain MCK1, active compounds read low
[69] = S. cerevisiae deletion strains, locus YNL322C, strain KRE1, active compounds read low
[70] = S. cerevisiae deletion strains, locus YNR052C, strain pop2, active compounds read low
[71] = S. cerevisiae deletion strains, locus YOL006C, strain TOP1, active compounds read low
[72] = S. cerevisiae deletion strains, locus YOL012C, strain htz1
[73] = S. cerevisiae deletion strains, locus YOL147C, strain pex11, active compounds read low
[74] = S. cerevisiae deletion strains, locus YOR061W, strain CKA2, active compounds read low
[75] = S. cerevisiae deletion strains, locus YOR069W, strain VPS5, active compounds read low
[76] = S. cerevisiae deletion strains, locus YOR136W, strain idh2, active compounds read low
[77] = S. cerevisiae deletion strains, locus YOR144C, strain elg1, active compounds read low
[78] = S. cerevisiae deletion strains, locus YOR184W, strain ser1, active compounds read low
[79] = S. cerevisiae deletion strains, locus YOR316C, strain cot1, active compounds read low
[80] = S. cerevisiae deletion strains, locus YPL055C, strain LGE1, active compounds read low
[81] = S. cerevisiae deletion strains, locus YPL241C, strain CIN2, active compounds read low
[82] = S. cerevisiae deletion strains, locus YPR119W, strain clb2, active compounds read low
[83] = S. cerevisiae deletion strains, locus YPR141C, strain kar3, active compounds read low
[84] = S. cerevisiae deletion strains, locus YPR163C, strain tif3, active compounds read low
[85] = S. cerevisiae deletion strains, locus YPR167C, strain met16, active compounds read low
[86] = S. cerevisiae deletion strains, strain wtn01, active compounds read low

Measured: normalized growth

CC[C@H](/C=C/C(C)C1CCC2C3CCC4=CC(=O)CC[C@]4(C)C3CC[C@]12C)C(C)C (stereo partly drawn)
inactive: [1] 1.01 | [2] 1 | [3] 1.02 | [4] 1.02 | [5] 1.02 | [6] 1.01 | [7] 1.03 | [8] 1.01 | [9] 1 | [10] 1.01 | [11] 1.03 | [12] 1 | [13] 1.01 | [14] 1.02 | [15] 1 | [16] 1 | [17] 1.01 | [18] 1.02 | [19] 1.01 | [20] 0.997 | [21] 1.02 | [22] 1.03 | [23] 1 | [24] 1.01 | [25] 1.01 and 1.1 | [26] 0.991 | S. cerevisiae deletion strains, locus YHR079C, strain IRE1, active compounds read low 1.07 | [27] 0.99 | [28] 1.01 | [29] 1 | [30] 1.03 | [31] 1.05 | [32] 1.01 | [33] 1 | [34] 1.02 and 1.05 | [35] 1.01 | [36] 1 | [37] 1.02 | [38] 1.03 | S. cerevisiae deletion strains, locus YJR066W, strain TOR1, active compounds read low 0.985 | [39] 1.02 | [40] 1.04 | [41] 1.01 | [42] 1.01 | [43] 1.01 | [44] 1.01 | [45] 1.02 | [46] 1.07 | [47] 1.01 | [48] 0.999 | S. cerevisiae deletion strains, locus YLR113W, strain HOG1, active compounds read low 1.04 | [49] 1.06 | [50] 1.02 | [51] 1.01 | [52] 0.996 | [53] 1.02 | [54] 1.01 | [55] 1 | [56] 1.01 | [57] 1 | [58] 1 | [59] 1.01 | [60] 1.01 | [61] 1.04 | [62] 1.02 | [63] 1.01 | S. cerevisiae deletion strains, locus YNL183C, strain NPR1, active compounds read low 0.996 | [64] 1.02 | [65] 1 | [66] 1.01 | [67] 1 | [68] 1.01 | [69] 1.02 | [70] 1.01 | [71] 1.13 | [72] 1.25 | [73] 1 | [74] 1.01 | [75] 1.01 | [76] 1 | [77] 0.994 | [78] 0.999 | S. cerevisiae deletion strains, locus YOR231W, strain MKK1, active compounds read low 1.08 | [79] 1 | [80] 1.04 | [81] 1.01 | S. cerevisiae deletion strains, locus YPL256C, strain CLN2, active compounds read low 1.03 | [82] 1 | [83] 1.01 | [84] 1.01 | [85] 1.03 | [86] 0.992

CC(=O)C1CCC2C3CC(=O)C4=CC(=O)CCC4(C)C3CCC12C (stereo not drawn)
inactive: S. cerevisiae deletion strains, locus YAL013W, strain DEP1, active compounds read low 0.971 | [1] 0.995 | [2] 0.955 | [3] 0.972 | [4] 0.971 | [5] 0.875 | [6] 0.935 | [7] 0.976 | [8] 0.946 | [9] 0.982 | [10] 0.99 | S. cerevisiae deletion strains, locus YDR150W, strain NUM1, active compounds read low 0.95 | [11] 0.866 | [12] 0.996 | [13] 0.983 | [14] 0.95 | [15] 0.981 | [16] 0.971 | [17] 1 | [18] 0.995 | [19] 0.979 | [20] 1.01 | [21] 0.967 | [22] 0.928 | [23] 0.926 | S. cerevisiae deletion strains, locus YGR229C, strain SMI1, active compounds read low 1.03 | [24] 1.02 | [25] 0.995 | [26] 0.984 | [27] 0.982 | [28] 0.985 | [29] 0.982 | [30] 0.948 | [31] 0.99 | [32] 0.983 | [33] 0.982 | [34] 0.965 | [35] 0.975 | [36] 0.978 | [37] 0.931 | [38] 1.01 | [39] 0.953 | [40] 0.968 | [41] 0.982 | [42] 0.943 | [43] 0.943 | [44] 0.964 | [45] 0.971 | [46] 0.735 | [47] 0.971 | [48] 0.971 | [49] 0.749 | [50] 0.928 | [51] 0.989 | [52] 1.01 | [53] 0.986 | [54] 0.862 | [55] 0.979 | [56] 1.01 | [57] 0.998 | [58] 0.968 | [59] 1 | [60] 0.936 | [61] 1.01 | [62] 0.936 | S. cerevisiae deletion strains, locus YNL128W, strain TEP1, active compounds read low 0.924 | [63] 0.922 | [64] 0.972 | [65] 0.948 | [66] 0.983 | [67] 0.968 | [68] 0.971 | [69] 0.977 | [70] 0.989 | [71] 0.846 | [72] 0.923 | [73] 0.99 | [74] 0.942 | [75] 0.975 | [76] 0.984 | [77] 0.988 | [78] 0.959 | [79] 0.968 | [80] 0.852 | [81] 0.974 | [82] 0.99 | [83] 0.957 | [84] 0.967 | [85] 0.979 | [86] 0.951 | S. cerevisiae strains, strain wild type, active compounds read low 0.972
